Source: PubChem BioAssay (National Center for Advancing Translational Sciences (NCATS))
This is a sample that favours compounds with a hit; in the whole collection about 2.3% have one here.
FUS suppressor = rescues growth of FUS-expressing yeast | S. cerevisiae FUS-expressing, growth rescue, OD600, 24 h | Potency, µM (series often up to 76.6 µM), hits mostly activators | hit rate 0.24% among 390,000 | AID 1347120; note: nearly all actives have a fitted effect of over 55% in size
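Steps: raffinose overnight preculture; dilution to OD 0.005 in 2% galactose minimal medium; compound addition (concentration series); 24hr at 30C, 99% humidity; absorbance read at 600 nm.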
TRPV1 potentiator = enhances activation of the human vanilloid receptor TRPV1. TRPV1-expressing cells, Fluo-8 calcium influx, capsaicin EC20 potentiation. Q8NER1. potentiation, % at 8.33 µM. hit rate 0.02% among 320,000; in the data active = potentiation above about 80%; inconclusive = between about 30% and that limit
Target sequence (Q8NER1 whole entry, looked up): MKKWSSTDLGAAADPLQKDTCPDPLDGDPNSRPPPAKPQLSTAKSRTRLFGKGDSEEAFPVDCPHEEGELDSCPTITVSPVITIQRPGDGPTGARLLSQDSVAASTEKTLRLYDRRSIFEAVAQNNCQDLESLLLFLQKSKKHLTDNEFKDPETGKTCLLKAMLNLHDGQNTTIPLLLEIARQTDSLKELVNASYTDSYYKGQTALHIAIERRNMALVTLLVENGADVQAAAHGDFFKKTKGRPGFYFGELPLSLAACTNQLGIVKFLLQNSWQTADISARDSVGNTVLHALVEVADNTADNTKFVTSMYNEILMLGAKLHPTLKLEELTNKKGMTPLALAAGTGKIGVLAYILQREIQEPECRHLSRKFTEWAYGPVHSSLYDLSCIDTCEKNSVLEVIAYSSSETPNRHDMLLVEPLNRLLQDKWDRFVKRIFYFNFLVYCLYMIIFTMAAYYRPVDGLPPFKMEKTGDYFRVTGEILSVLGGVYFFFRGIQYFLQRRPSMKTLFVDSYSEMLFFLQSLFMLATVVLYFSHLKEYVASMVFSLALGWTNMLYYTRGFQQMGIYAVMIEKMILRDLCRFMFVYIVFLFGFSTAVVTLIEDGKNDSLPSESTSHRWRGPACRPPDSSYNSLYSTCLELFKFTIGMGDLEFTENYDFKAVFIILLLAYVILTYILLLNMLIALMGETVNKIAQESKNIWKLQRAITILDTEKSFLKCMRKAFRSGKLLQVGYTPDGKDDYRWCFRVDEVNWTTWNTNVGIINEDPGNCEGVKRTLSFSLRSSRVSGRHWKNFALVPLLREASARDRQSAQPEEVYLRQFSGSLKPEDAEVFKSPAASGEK
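Fluo-8 calcium influx in TRPV1-expressing cells, kinetic read (ex 480/em 520 nm). Compound added and read 3 min for agonist activity, followed by capsaicin at EC20 final and 2 min further read for enhancement.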
Giardia killer = Giardia lamblia killing | Giardia lamblia trophozoite viability | activity change, % at 7.66 µM, hits read low | hit rate 0.15% among 340,000 | AID 540267; in the data active = activity change below about -80%; inconclusive = between about -30% and that limit;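 note: parasites exposed to compound for two days anaerobically before the ATP read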
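Compounds were tested on trophozoites seeded at 100 cells/well and held 48 hrs at 37 deg C anaerobically. An ATP-based luminescent kit measured the remaining live cells.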
TRPV1 agonist = activates the human vanilloid receptor TRPV1 | hit rate 0.19% among 320,000 | AID 540275 | TRPV1-expressing cells, Fluo-8 calcium influx, agonist mode | Q8NER1 | activation, % at 8.33 µM; in the data active = activation above about 80%; inconclusive = between about 30% and that limit
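Fluo-8 calcium influx in TRPV1-expressing cells, kinetic read (ex 480/em 520 nm). Compound added and read 3 min for agonist activity, followed by capsaicin at EC20 final and 2 min further read for enhancement.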
ELG1 DNA repair = inhibitors of ELG1-dependent DNA repair in HEK293T cells | HEK293T ELG1-luciferase reporter, luminescence, 16 h; DNA damage induced by 5-fluorouridine | AID 504467 | Potency, µM (highest dose often 46.1 µM), actives largely listed as inhibitors | hit rate 2.3% among 330,000; note: nearly all actives have a fitted effect of over 55% in size
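Reporter activity after DNA damage by 5-fluorouridine is monitored. Compound-treated cells incubate 16 hr at 37 °C, then ONE-Glo is added for 30 min before luminescence reading.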
Large screens that a line does not name were inactive. Unless noted, calls come from the whole dose curve; as a rule, active = well fitted curve in the direction sought with a large enough effect; inconclusive = small, poorly fitted or top-dose-only effect, or another doubt; inactive = no such curve, though single readings can be large; an effect the other way counts as inactive or inconclusive.

CCOC(=O)[C@H]1[C@H]2COc3ccc(Cl)cc3[C@@H]2N2C(=O)c3cc(F)ccc3NC(=O)[C@@]12C	TRPV1 agonist inconclusive
NC(=S)N/N=C1\CCOc2ccc(Cl)cc21	ELG1 DNA repair 21µM
Cc1ccc(Nc2nc(N)c([N+](=O)[O-])c(N3CCC(C)CC3)n2)cc1C	ELG1 DNA repair inconclusive (no result: FUS suppressor)
C[C@H]1COC(=O)[C@H](NC(=O)OCC2c3ccccc3-c3ccccc32)C/C=C\C[C@H](CC(=O)N(CCO)Cc2ccccc2)C(=O)N1	FUS suppressor inconclusive, Giardia killer inconclusive, ELG1 DNA repair 26µM (no result: TRPV1 potentiator, TRPV1 agonist)
COc1ccc(CNC(=O)CSc2ccsc2[N+](=O)[O-])cc1	Giardia killer inconclusive, ELG1 DNA repair inconclusive
COc1ccc(C)cc1NC(=O)CSc1nnc(COc2ccccc2)n1Cc1ccco1	FUS suppressor inconclusive, TRPV1 agonist inconclusive, ELG1 DNA repair 18µM
COc1cccc(C2C(C(=O)c3ccc(C)o3)=C(O)C(=O)N2CCN2CCOCC2)c1 (stereo not drawn)	ELG1 DNA repair 21µM
COc1cc([N+](=O)[O-])ccc1NC(=O)NCC1CCN(Cc2ccc(Cl)cc2)CC1	TRPV1 agonist inconclusive, ELG1 DNA repair 23.1µM
CCOC(=O)/C(=N/Nc1ccccc1)c1csc(Nc2ccccc2)n1	ELG1 DNA repair inconclusive
CCCCCC(=O)Nc1nc(C)c(-c2csc(Nc3cc(Cl)ccc3OC)n2)s1	none
CCCNC(=O)C1(C)CCCN(C(=O)c2cc3ccccc3s2)C1 (stereo not drawn)	none (no result: TRPV1 potentiator, Giardia killer, TRPV1 agonist, ELG1 DNA repair)
Cc1ccc(-c2csc(NC(=O)c3ccc(C)o3)n2)cc1	TRPV1 agonist inconclusive (no result: FUS suppressor)
Cc1ccc2c(CN3CCN(S(=O)(=O)c4ccccc4C(F)(F)F)CC3)cc(=O)oc2c1C	FUS suppressor inconclusive, ELG1 DNA repair 16µM
CCCn1c(SCC(=O)N2CCN(c3ccc(OC)cc3)CC2)nc2c1c(=O)n(C)c(=O)n2C	ELG1 DNA repair 21µM
O=C(CNC(=O)c1cccc(Br)c1)N/N=C/c1cccs1	none
COc1ccc(CCNC(=O)/C(C#N)=C2\N=C(NC(=O)c3ccco3)c3ccccc32)cc1	ELG1 DNA repair 7.3µM
CSc1ccc(CCNC(=O)CCc2c(C)nc3c(c(C)nn3-c3ccccc3)c2C)cc1	none (no result: TRPV1 potentiator, Giardia killer, TRPV1 agonist, ELG1 DNA repair)
Cc1ccc(NC(=O)CCC(=O)N2Cc3ccccc3Oc3ncccc32)cc1F	none (no result: TRPV1 potentiator, Giardia killer, TRPV1 agonist, ELG1 DNA repair)
N#C/C(=N\Nc1ccc(Cl)cc1)C(=O)c1ccsc1	ELG1 DNA repair 2.3µM (no result: TRPV1 potentiator, TRPV1 agonist)
COc1ccc(-c2noc(CSc3nnc(Cc4ccccc4)n3-c3ccc(F)cc3)n2)cc1	FUS suppressor 14µM (no result: TRPV1 potentiator, Giardia killer, TRPV1 agonist, ELG1 DNA repair)
CC(=O)C1=C(OC(=O)C(C)C)c2ccccc2S(=O)(=O)N1Cc1ccccc1	none (no result: TRPV1 potentiator, Giardia killer, TRPV1 agonist, ELG1 DNA repair)
Cc1ccccc1C(=O)NC(C(=O)Nc1nc2c(s1)CCCC2)C(C)C (stereo not drawn)	ELG1 DNA repair 20.6µM (no result: FUS suppressor)
O=C(Nc1ccccc1N1CCCC1)c1ccc([N+](=O)[O-])o1	Giardia killer inconclusive, ELG1 DNA repair inconclusive
COc1ccc(CNC(=O)CCSc2ccc(F)cc2)cc1OC	TRPV1 agonist 83.7, ELG1 DNA repair inconclusive
COc1ccccc1C(=O)c1c(N)c(-c2nc(-c3ccccc3)cs2)c2ccccn12	none (no result: TRPV1 potentiator, Giardia killer, TRPV1 agonist, ELG1 DNA repair)
COc1ccc(-c2cc(C(=O)Nc3ccc(C)c(N)c3)c3ccccc3n2)cc1	FUS suppressor 14µM, ELG1 DNA repair inconclusive
CNC(=O)CCCN1C(=O)CCn2nc(-c3cn(C)c4ccccc34)cc21	none (no result: TRPV1 potentiator, Giardia killer, TRPV1 agonist, ELG1 DNA repair)
CCN(C(=O)c1ccc2c(=O)n3c(nc2c1)CCCCC3)c1cc(C)ccc1C	none (no result: TRPV1 potentiator, Giardia killer, TRPV1 agonist, ELG1 DNA repair)
O=C(c1cc(-c2ccncc2)nc2ccc(Cl)cc12)N1CCN(Cc2ccc3c(c2)OCO3)CC1	TRPV1 agonist inconclusive, ELG1 DNA repair 14.6µM
CCN1CCN(CCCN(Cc2ccco2)C(=S)Nc2cccc(Cl)c2C)CC1	none
O=C(c1cc(-c2ccncc2)nc2ccc(Br)cc12)N1CCN(Cc2ccc3c(c2)OCO3)CC1	ELG1 DNA repair inconclusive
Cc1ccccc1NC(=O)Cn1c(=O)n(CCCC(=O)NCc2ccc3c(c2)OCO3)c(=O)c2ccccc21	none (no result: TRPV1 potentiator, Giardia killer, TRPV1 agonist, ELG1 DNA repair)
Cc1ccc(-c2cc(C(=O)N/N=C/c3ccc([N+](=O)[O-])o3)c3ccccc3n2)o1	Giardia killer -92
COc1ccc(Cl)cc1NC(=O)N1CCN(Cc2cc(=O)n3nc(-c4ccccc4)sc3n2)CC1	none (no result: TRPV1 potentiator, Giardia killer, TRPV1 agonist, ELG1 DNA repair)
Cc1cccc(N2CCN(C(=O)C3CCN(S(=O)(=O)c4cccs4)CC3)CC2)c1C	none (no result: TRPV1 potentiator, Giardia killer, TRPV1 agonist, ELG1 DNA repair)
Cc1ccc(N2C(=O)[C@@H]3CSC(c4ccc(Cl)cc4)N3C2=O)cc1 (stereo partly drawn)	none (no result: TRPV1 potentiator, Giardia killer, TRPV1 agonist, ELG1 DNA repair)
CC1(C)Cc2cccc(OCC(=O)Nc3ccccc3F)c2O1	TRPV1 agonist inconclusive, ELG1 DNA repair inconclusive
COc1ccccc1OC(C)C(=O)Nc1nc(-c2ccc(S(=O)(=O)N3CCOCC3)cc2)cs1 (stereo not drawn)	ELG1 DNA repair inconclusive (no result: FUS suppressor)
